# The source made the active and inactive calls. The rule behind the calls is not given here.
# Target: Pantothenate synthetase (Mycobacterium tuberculosis (strain ATCC 25618 / H37Rv)) (UniProt P9WIL5)
# Test: Recombinant Mtb pantothenate synthetase (PanC) inhibitors, coupled enzyme, confirmatory (AID 375);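 note: 0% = full reaction with vehicle and 100% = no enzyme background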
# Details: coupled enzyme assay; at 10 µM, hits give high values
# Sequence of Pantothenate synthetase (Mycobacterium tuberculosis (strain ATCC 25618 / H37Rv)) (P9WIL5 whole entry, looked up): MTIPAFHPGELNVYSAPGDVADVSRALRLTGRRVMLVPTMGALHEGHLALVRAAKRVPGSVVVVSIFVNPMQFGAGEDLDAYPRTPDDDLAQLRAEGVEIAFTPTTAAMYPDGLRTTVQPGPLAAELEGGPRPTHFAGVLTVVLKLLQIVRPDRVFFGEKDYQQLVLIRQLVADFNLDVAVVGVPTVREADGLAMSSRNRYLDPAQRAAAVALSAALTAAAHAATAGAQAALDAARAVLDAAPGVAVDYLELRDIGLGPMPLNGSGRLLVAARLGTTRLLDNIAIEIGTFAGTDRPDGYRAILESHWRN
row,SMILES,inhibition
1,COc1cccc(NS(=O)(=O)c2ccc3[nH]cc(C(=O)NC4CC4)c(=O)c3c2)c1,2% (inactive)
2,CN1CCC(NC(=O)c2cccs2)CC1,2% (inactive)
3,Cc1ccc(-n2nc(-c3cccs3)cc2C(=O)NCC2CCCO2)c(C)c1 (stereo unspecified),0% (inactive)
4,CCCCOc1ccc(-c2nnn(C(C)(C)C(=O)OC)n2)cc1,5% (inactive)
5,COC(=O)c1ccsc1NC(=O)CN1C(=O)CCC1=O,0% (inactive)
6,CC(=O)[C@@]1(O)CC[C@H]2[C@@H]3CCC4=CC(=O)CC[C@]4(C)[C@H]3[C@@H](O)C[C@@]21C,0% (inactive)
7,COC(=O)c1[nH]c2ccc(C)cc2c1NC(=O)CN1CCCC(C)(C)C1,0% (inactive)
8,COc1ccc2[nH]c(=O)c(CN(CC3CCCO3)C(=O)Nc3ccc(F)cc3)cc2c1 (stereo unspecified),0% (inactive)
9,O=C(O)c1cc2nc(-c3ccc(F)cc3)cc(C(F)(F)F)n2n1,2% (inactive)
10,COc1ccc(C(=O)CN2C3=NCCCN3c3ccccc32)cc1OC,0% (inactive)
11,Cn1c(=O)c2c3c(sc2n2c(SCc4ccccc4)nnc12)CCCC3,0% (inactive)
12,Cc1ccc2c(c1)NC(=O)C(CC(=O)NCCCN1CCN(c3cc(Cl)ccc3C)CC1)O2 (stereo unspecified),1% (inactive)
13,O=C(O)C1CCCCC1C(=O)NCCc1ccccc1 (stereo unspecified),0% (inactive)
14,COc1ccc(Cl)cc1C(=O)NCCc1ccc(S(=O)(=O)NC(=O)NC2CCCCC2)cc1,0% (inactive)
15,Cc1nn(-c2ccc(F)cc2)c2sc(C(=O)OCC(=O)N3CCC(C)CC3)cc12,0% (inactive)
16,O=C(CCn1c(=O)oc2ccccc21)NCCN1CCOCC1,4% (inactive)
